Bioassay records as filed in PubChem BioAssay.
A selection: hits, their analogues and other compounds. The true share with any hit is near 3.8%.
ATXN viability: Viability Counterscreen for Primary qHTS for Inhibitors of ATXN expression | AID 651635, 2014 | S2 cells (HEK-293 line with an ATXN2-luciferase reporter) viability, CellTiter-Fluor protease fluorescence, 24 h | 400,000 tested, 0.49% active | Potency, µM (doses to about 56.7 µM), hits mostly cytotoxic; note: nearly all actives have a fitted effect of over 40% in size
HT1080NT lethal: qHTS for induction of synthetic lethality in tumor cells producing 2HG: qHTS for the HT-1080-NT fibrosarcoma cell line | HT-1080-NT fibrosarcoma viability, CellTiter-Glo ATP luminescence, 48 h | Potency, µM (doses to about 46.1 µM), actives largely listed as cytotoxic | 360,000 tested, 1.6% active | AID 686970, 2013;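 note: NT is the 2HG producing partner of a matched IDH1 knockdown line; nearly all actives have a fitted effect of over 55% in size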
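A 48-hour cytotoxicity screen used HT-1080-NT cells plated 2 hours before compound delivery. ATP-based CellTiter-Glo luminescence measured viability, normalized to DMSO and no-cell controls.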
ATXN2 expr inh: Primary qHTS for Inhibitors of ATXN expression; HEK-293 ATXN2-luciferase reporter, luminescence, 24 h; Potency, µM (series often up to 57 µM), most hits filed as inhibitors; 360,000 tested, 0.72% active; AID 1745845, 2022; note: nearly all actives have a fitted effect of over 55% in size
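ATXN2-luciferase reporter cells (luciferase flanked by upstream and downstream ATXN2 gene portions) were treated 24 h at 37 °C with compounds at up to 57 uM. SteadyGlo luminescence gave expression; GF-AFC fluorescence gave viability.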
TGFb inhibitor: qHTS for Inhibitors of TGF-b | HepG2 CAGA-GFP TGF-b/SMAD3 reporter, GFP fluorescence, 18 h; TGF-beta stimulated, 500 pg/mL final | Potency, µM (top dose mostly 46.1 µM), actives largely listed as inhibitors | 410,000 tested, 1.2% active | AID 588855, 2011; note: nearly all actives have a fitted effect of over 65% in size
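Inhibition was scored as loss of TGF-beta-induced (500 pg/mL final, 18 hours, 37 degrees C) GFP in HEPG2 cells carrying a CAGA-GFP reporter, in DMEM with 1% FBS. Well GFP was summed per cell; Activity was normalised to unstimulated and stimulated DMSO wells, then concentration-response fitting.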
HT1080 IDH1KD tx: qHTS for induction of synthetic lethality in tumor cells producing 2HG: qHTS for the HT-1080-IDH1KD cell line; 360,000 tested, 2% active; HT-1080 IDH1 knockdown viability, ATP luminescence, 48 h; AID 686971, 2013; Potency, µM (doses to about 46.1 µM), usual class: cytotoxic
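IDH1KD HT-1080 cells, 750/well, RPMI + 5% FBS; compound pinned after 2 h settling; 48 h, 37 °C; CellTiter-Glo luminescence; % activity normalised to DMSO and no-cell wells; curves fitted, classed by r2 and efficacy.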
HepG2 viability: qHTS for Inhibitors of TGF-b: Cytotox Counterscreen | HepG2 CAGA-GFP viability, ATP luminescence, 18 h | Potency, µM (doses to about 46.1 µM), usual class: cytotoxic | 410,000 tested, 0.76% active
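CellTiter-Glo luminescence gave cytotoxicity after 18 hours at 37 degrees C. The cells were HepG2 CAGA-GFP in 1% FBS DMEM, stimulated with 500 pg/mL TGF-beta after compound addition. %Activity was normalised to no-cell wells (complete cell-killing) and DMSO (no toxicity), and curves were fitted and classified.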
Numbers stand for hits; i = inactive; ? = inconclusive; nt = no result given. Calls come from the whole dose curve; as a rule, active = well fitted curve in the direction sought with a large enough effect; inconclusive = small, poorly fitted or top-dose-only effect, or another doubt; inactive = no such curve, though single readings can be large; an effect the other way counts as inactive or inconclusive.

SMILES | ATXN viability | HT1080NT lethal | ATXN2 expr inh | TGFb inhibitor | HT1080 IDH1KD tx | HepG2 viability
COc1ccc(-n2nc(C(N)=O)c3c2C(=O)N(c2ccc(N4CCCCC4=O)cc2)CC3)cc1 | nt | nt | i | nt | nt | nt
Cc1ccc(C(=O)c2coc3c2C(=O)C(=O)c2ccccc2-3)cc1 | nt | ? | ? | ? | ? | 11.2µM
CC(C)(C)C(=O)/C=C/Nc1ccccc1O | i | ? | i | i | 13µM | i
CC(C)(C)OC(=O)[C@H](Cc1ccccc1)NC(=O)c1[nH]cnc1C(=O)Nc1ccc(Cl)cc1 | nt | ? | ? | ? | ? | 16µM
COC[C@@H](c1ccc(C(F)(F)F)cc1)N1CCN(C2(C)CCN(C(=O)c3c(C)ncnc3C)CC2)C[C@H]1C | i | nt | i | nt | nt | nt
CCC(=O)NC(c1cccs1)c1cc([N+](=O)[O-])c2cccnc2c1OC (stereo not drawn) | i | nt | i | i | nt | i
NC(CO)c1csc(NC(=O)Nc2cccc(Cl)c2)n1 (stereo not drawn) | i | i | i | i | i | i
CCN1CCC(O)(C#Cc2ccccc2)CC1 | i | i | i | i | i | i
Cc1ccc(C)c(C(=O)CSc2nc3cc(C(=O)NC4CCCC4)ccc3c(=O)n2CC2CCCO2)c1 (stereo not drawn) | i | nt | i | i | nt | i
CCC(C)Sc1cc(-c2nc3cc(C)ccn3c2NC2CCCCC2)ccc1OC (stereo not drawn) | ? | 21µM | ? | ? | ? | i
Cc1cc(C)c2nc(SCC(=O)N3CC(=O)Nc4ccccc43)c(C#N)cc2c1 | i | ? | i | ? | 0.92µM | i
COCCSc1nnc(NC(=O)CCS(=O)(=O)c2ccccc2)s1 | i | ? | i | ? | 23.1µM | i
COc1ccc(OC)c(NC(=O)CN2CCCN(Cc3ccccc3Cl)S2(=O)=O)c1 | nt | nt | nt | ? | nt | i
COc1cc2[nH]c(=O)n(CCCC(=O)N(C)Cc3ccccc3)c(=O)c2cc1OC | ? | nt | i | i | nt | i
O=C(Cn1cc([N+](=O)[O-])nc1[N+](=O)[O-])N1CCN(c2ccccc2)CC1 | i | i | i | ? | 26µM | i
Cc1ccccc1-c1nc(CS(=O)(=O)CC(=O)Nc2c(C)cccc2C)c(C)o1 | i | nt | ? | 11µM | nt | i
COc1ccccc1/C=C/CN1CCCC(CO)(Cc2cccc(Cl)c2)C1 (stereo not drawn) | i | 25.9µM | ? | ? | 16.4µM | i
Cc1c(Cl)cccc1NC(=O)c1cnc2sc(N3CCOCC3)nn2c1=O | nt | nt | nt | i | nt | i
CC(=NNC(=O)c1cc(C)nc2ccccc12)c1ccc(N2CCOCC2)cc1 | i | ? | i | i | ? | i
Oc1ccc(Cl)cc1C1C=C(c2ccc3c(c2)OCO3)NC(c2cc(Br)ccc2F)N1 (stereo not drawn) | nt | nt | nt | 7.94µM | nt | 14.1µM
CC1=CC2C(C(O)CC3(C)C2CC(C)C32OCOC23COCO3)C2(C)C/C(=C\O)C(=O)C=C12 (stereo not drawn) | nt | 18µM | ? | 5.6µM | 7.3µM | 11µM
CC(C)(C)c1ccc(C2Sc3ccccc3NC3=C2C(=O)c2ccccc23)cc1 (stereo not drawn) | nt | nt | ? | ? | nt | i
NC(=O)CSc1ccc2nnc(-c3ccncc3)n2n1 | nt | nt | nt | i | nt | i
COc1ccc(C(=O)NC(=S)Nc2ccc(Cc3ccncc3)cc2)cc1 | ? | 18µM | i | i | 21µM | i
C=Nc1ccc(/C=C/c2ccnc3ccccc23)cc1 | nt | nt | nt | i | nt | i
CCOc1ccc(CCNC(=O)c2sc3ncccc3c2-n2c(C)ccc2C)cc1 | ? | nt | i | ? | nt | i
CC(=NNC(=S)N1CCN(c2ccccn2)CC1)c1ccccn1 | i | i | i | i | ? | i
C=CCN1C(=O)S/C(=C/c2ccsc2)C1=O | ? | i | i | i | i | i
